From PubChem BioAssay (Tox21)
Inconclusive results are not listed. Activity calls are given as the source filed them. Unless noted, calls follow the shape of the full dose curve.

Experiments:
[1] = Nuclear factor erythroid 2-related factor 2/antioxidant responsive element (Nrf2/ARE) small molecule agonists: qHTS cell viability counter screen in human keratinocytes (AID 1919968; active = well fitted curve in the direction sought with a large enough effect in the repeat runs; an effect the other way counts as inactive or inconclusive; also: nearly all actives have a fitted effect of over 55% in size)
How it was run: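 KeratinoSens HaCaT cells, 1,500/well, preincubated 5 h, then exposed to compounds in DMSO for 23 h at 37 C/5% CO2. Viability read as CellTiter-Fluor fluorescence after 1 h, in the same wells as the ARE-luciferase read.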

[2] = Nuclear factor erythroid 2-related factor 2/antioxidant responsive element (Nrf2/ARE) small molecule agonists: luciferase reporter gene qHTS assay in human keratinocytes (AID 1919969); also: nearly all actives have a fitted effect of over 35% in size; also: potency is read from the fitted curve at half-maximal effect
[3] = molecular target: Gonadotropin-releasing hormone receptor (Homo sapiens) (UniProt P30968); assay: Human gonadotropin-releasing hormone receptor (GnRHR) small molecule agonists, calcium flux assay in GnRHR-HEK293 cells (AID 1920063); also: nearly all actives have a fitted effect of over 35% in size
How it was run: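 HEK293 cells stably expressing human GnRHR were dye-loaded for 1 h at 37 C. Compound was added in agonist mode and fluorescence (Ex/Em 480/540) recorded kinetically for 3 min. Fifteen concentrations, triplicates.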

[4] = molecular target: KiSS-1 receptor (Homo sapiens) (UniProt Q969F8); assay: Human kisspeptin (KISS1R) small molecule agonists, calcium flux assay in KISS1R-HEK293 cells (AID 1920064; active = well fitted curve in the direction sought with a large enough effect in the repeat runs; an effect the other way counts as inactive or inconclusive)
How it was run: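 HEK293 cells stably expressing human KISS1R were loaded with calcium dye for 1 h at 37 C, then given compound; fluorescence (Ex/Em 480/540) was read kinetically for 3 min. Fifteen concentrations, triplicate.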

[5] = G protein-coupled receptor (GPCR) small molecule agonists, calcium flux assay: HEK293 wild type cell line counter screen (AID 1920065)
How it was run: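 Wild-type HEK293 cells plated 18 h, loaded with calcium dye 1 h at 37 C, then compounds added in agonist mode (ATP as positive control). Kinetic fluorescence Ex/Em 480/540 recorded 3 min at 1 sec intervals; 15 concentrations, triplicate.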

[6] = p53 small molecule agonists, cell-based qHTS assay with human liver microsomes (AID 1963577);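 also: p53 response element beta-lactamase reporter cells with liver microsomes plus NADPH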
How it was run: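 In this qHTS, p53 response-element beta-lactamase cells receive test compound together with a microsome/NADPH activating system (0.5 mg/mL final each) and are incubated 16 h at 37 C before LiveBLAzer fluorescence detection.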

[7] = p53 small molecule agonists, cell-based qHTS assay with rat liver microsomes (AID 1963578)
How it was run: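 Agonist mode in p53RE-bla reporter cells, with compounds co-incubated 16 h at 37 C alongside 0.5 mg/mL rat liver microsomes and 0.5 mg/mL NADPH (final), followed by a 2 h LiveBLAzer detection step.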

[8] = p53 small molecule agonists, cell-based qHTS assay with human liver microsomes: qHTS cell viability counter screen (AID 1963579); also: nearly all actives have a fitted effect of over 45% in size; also: potency is read from the fitted curve at half-maximal effect
How it was run: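 Metabolically activated exposure: compounds, human liver microsomes and NADPH (0.5 mg/mL final apiece) were added to p53RE-bla cells seeded 5 h earlier, left 16 h at 37 C, and then assessed for viability by CellTiter-Glo luminescence.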

[9] = p53 small molecule agonists, cell-based qHTS assay with rat liver microsomes: qHTS cell viability counter screen (AID 1963580); also: nearly all actives have a fitted effect of over 45% in size
How it was run: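 Viability is assessed in parallel with the p53 reporter read: HCT-116 p53RE-bla cells receive compounds plus rat microsomes and NADPH (0.5 mg/mL final apiece), incubate 16 h at 37 C, and then CellTiter-Glo luminescence is recorded.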

[10] = p53 small molecule agonists, cell-based qHTS assay: qHTS cell viability counter screen (AID 1963581); also: nearly all actives have a fitted effect of over 45% in size
How it was run: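 p53RE-bla HCT-116 cells, compounds added 5 h after plating and incubated 16 h at 37 C. Cytotoxicity measured in the same wells as intracellular ATP by CellTiter-Glo luminescence after 30 min at room temperature.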

[11] = molecular target: 5-hydroxytryptamine receptor 2A (Homo sapiens) (UniProt P28223); assay: 5-hydroxytryptamine receptor 2A (HTR2A) small molecule antagonists, cell-based qHTS assay (AID 1963586); also: nearly all actives have a fitted effect of over 45% in size
How it was run: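 Antagonist-mode intracellular calcium assay: DOI (4 nM) added after 5 min compound pre-incubation at room temperature to dye-loaded HTR2A-CHO cells. Fluorescence followed for 3 min, sampled every second.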

[12] = molecular target: 5-hydroxytryptamine receptor 2A (Homo sapiens) (UniProt P28223); assay: 5-hydroxytryptamine receptor 2A (HTR2A) small molecule agonists, cell-based qHTS assay (AID 1963587); also: nearly all actives have a fitted effect of over 30% in size
How it was run: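 CHO cells stably expressing human HTR2A, plated 18 h, loaded with calcium dye 1 h at 37 C. Agonist mode: compounds added and intracellular calcium fluorescence recorded kinetically for 2 min at 1 sec intervals.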

[13] = molecular target: Muscarinic acetylcholine receptor M1 (Homo sapiens) (UniProt P11229); assay: Cholinergic receptor muscarinic 1 (CHRM1) small molecule antagonists, cell-based qHTS assay (AID 1963588); also: nearly all actives have a fitted effect of over 40% in size; also: potency is read from the fitted curve at half-maximal effect
How it was run: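 CHRM1-CHO calcium-flux assay, antagonist mode. Cells were seeded 18 h, dye-loaded 1 h at 37 C and given compound for 5 min at RT, then acetylcholine was added at 50nM. FDSS fluorescence was read 3 min; 15 concentrations, three runs.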

[14] = molecular target: Muscarinic acetylcholine receptor M1 (Homo sapiens) (UniProt P11229); assay: Cholinergic receptor muscarinic 1 (CHRM1) small molecule agonists, cell-based qHTS assay (AID 1963589); also: nearly all actives have a fitted effect of over 35% in size
How it was run: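 CHO cells stably expressing human CHRM1 were loaded with calcium dye for 1 h at 37 C, then compound was added in agonist mode. Intracellular calcium fluorescence was followed kinetically at 1 s intervals. Fifteen concentrations were tested in three independent runs.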

[15] = cAMP Responsive Elements (CRE) small molecule antagonists, cell-based qHTS assay (AID 1963591; active = well fitted inhibition curve with a large enough effect in the signal ratio in the repeat runs, not every such curve was filed as active; the % refers to the signal ratio)
How it was run: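 CRE-bla HEK293T cells plated 18 h, then given compound plus NKH477 at 0.25 uM final for 3 h at 37C. Beta-lactamase reporter read with LiveBLAzer B/G FRET substrate after 2 h at room temperature.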

[16] = molecular target: Beta-2 adrenergic receptor (Homo sapiens) (UniProt P07550); assay: Adrenergic beta2 receptor (ADRB2) small molecule antagonists, cell-based qHTS assay (AID 1963592); also: series mostly up to about 92 µM; nearly all actives have a fitted effect of over 50% in size
How it was run: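 Cells (CHO, stable ADRB2 overexpression) incubated 18-20hr at 37C; compounds added from DMSO; agonist mix (1nM isoproterenol, 100uM IBMX, 25uM Ro-20-1724) added; 0.5hr RT; d2-cAMP and anti-cAMP-cryptate added; 1hr RT; 665/615 nm read.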

[17] = molecular target: D(2) dopamine receptor (Homo sapiens) (UniProt P14416); assay: Dopamine D2 receptor (DRD2) small molecule agonists, cell-based qHTS assay (AID 1963594); also: nearly all actives have a fitted effect of over 35% in size
How it was run: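 HEK293 cells stably expressing human DRD2, pre-treated with PDE inhibitor Ro20-1724 (0.1 mM final) and compound 10 min at room temperature, then stimulated with NKH477 (200nM […]) for 30 min. cAMP read by HTRF (665/620 nm).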

[18] = molecular target: D(2) dopamine receptor (Homo sapiens) (UniProt P14416); assay: Dopamine D2 receptor (DRD2) small molecule antagonists, cell-based qHTS assay (AID 1963595; active = well fitted inhibition curve with a large enough effect in the signal ratio in the repeat runs, with a control signal flat; the % refers to the signal ratio)
How it was run: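 Human DRD2 antagonist qHTS measuring cAMP by HTRF. The cells are exposed to compound for 10 min, then to NKH477 (200 nM) and quinpirole (12 nM) for 30 min at RT, with Ro20-1724 (0.1 mM) present throughout.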

[19] = p53 small molecule agonists, cell-based qHTS assay (AID 1963582; active = well fitted activation curve with a large enough effect in the signal ratio in the repeat runs, not every such curve was filed as active; the % refers to the signal ratio)
How it was run: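 p53RE-bla reporter cells, compounds added in DMSO after 5 h plating, incubated 16 h at 37 C. Beta-lactamase read via 2 h room-temperature LiveBLAzer B/G FRET substrate, fluorescence intensity.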

[20] = cAMP Responsive Elements (CRE) small molecule agonists, cell-based qHTS assay (AID 1963590)
How it was run: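 CRE-bla HEK 293T cells, 2,000/well in DMEM with 10% dialyzed FBS and 25 mM HEPES, pre-incubated 18 h at 37 C, then exposed to compound 3 h at 37 C. Beta-lactamase reporter read with LiveBLAzer B/G FRET substrate after 2 h at room temperature.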

Measured: Potency

Muscarinic acetylcholine receptor M1 (Homo sapiens), sequence (P11229 whole entry, looked up): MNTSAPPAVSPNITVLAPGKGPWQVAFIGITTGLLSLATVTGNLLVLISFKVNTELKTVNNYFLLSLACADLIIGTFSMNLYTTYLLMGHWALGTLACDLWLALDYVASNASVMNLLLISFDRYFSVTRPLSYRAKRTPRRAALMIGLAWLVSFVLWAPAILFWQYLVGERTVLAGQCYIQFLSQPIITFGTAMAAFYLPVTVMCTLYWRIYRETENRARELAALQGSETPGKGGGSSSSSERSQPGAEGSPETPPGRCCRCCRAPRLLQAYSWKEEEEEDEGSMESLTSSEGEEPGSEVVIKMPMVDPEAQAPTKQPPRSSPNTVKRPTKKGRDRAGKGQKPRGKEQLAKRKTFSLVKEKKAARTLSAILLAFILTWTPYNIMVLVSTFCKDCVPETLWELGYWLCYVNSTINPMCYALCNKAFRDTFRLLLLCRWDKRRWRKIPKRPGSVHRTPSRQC
D(2) dopamine receptor (Homo sapiens), sequence (P14416 whole entry, looked up): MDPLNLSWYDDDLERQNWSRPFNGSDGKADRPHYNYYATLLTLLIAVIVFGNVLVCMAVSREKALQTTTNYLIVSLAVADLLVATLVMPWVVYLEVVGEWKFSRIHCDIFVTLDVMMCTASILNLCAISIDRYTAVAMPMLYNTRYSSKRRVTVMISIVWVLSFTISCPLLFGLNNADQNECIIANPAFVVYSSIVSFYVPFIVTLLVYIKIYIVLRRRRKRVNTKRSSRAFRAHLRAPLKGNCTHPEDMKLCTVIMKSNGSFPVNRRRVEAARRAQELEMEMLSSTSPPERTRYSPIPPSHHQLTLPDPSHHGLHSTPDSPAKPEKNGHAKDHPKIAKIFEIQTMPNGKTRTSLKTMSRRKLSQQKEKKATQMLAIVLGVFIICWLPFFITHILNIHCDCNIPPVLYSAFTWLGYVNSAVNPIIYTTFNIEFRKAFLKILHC
KiSS-1 receptor (Homo sapiens), sequence (Q969F8 whole entry, looked up): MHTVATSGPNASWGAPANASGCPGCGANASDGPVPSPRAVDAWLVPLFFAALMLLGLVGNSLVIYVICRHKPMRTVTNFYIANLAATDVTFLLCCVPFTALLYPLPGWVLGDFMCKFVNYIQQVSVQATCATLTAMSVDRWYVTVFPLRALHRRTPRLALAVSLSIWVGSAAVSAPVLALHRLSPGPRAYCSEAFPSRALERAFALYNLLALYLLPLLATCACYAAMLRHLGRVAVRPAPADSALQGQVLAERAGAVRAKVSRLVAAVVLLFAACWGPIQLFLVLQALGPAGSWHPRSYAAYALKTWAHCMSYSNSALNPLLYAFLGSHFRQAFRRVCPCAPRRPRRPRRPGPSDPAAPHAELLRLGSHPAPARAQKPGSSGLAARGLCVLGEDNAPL
5-hydroxytryptamine receptor 2A (Homo sapiens), sequence (P28223 whole entry, looked up): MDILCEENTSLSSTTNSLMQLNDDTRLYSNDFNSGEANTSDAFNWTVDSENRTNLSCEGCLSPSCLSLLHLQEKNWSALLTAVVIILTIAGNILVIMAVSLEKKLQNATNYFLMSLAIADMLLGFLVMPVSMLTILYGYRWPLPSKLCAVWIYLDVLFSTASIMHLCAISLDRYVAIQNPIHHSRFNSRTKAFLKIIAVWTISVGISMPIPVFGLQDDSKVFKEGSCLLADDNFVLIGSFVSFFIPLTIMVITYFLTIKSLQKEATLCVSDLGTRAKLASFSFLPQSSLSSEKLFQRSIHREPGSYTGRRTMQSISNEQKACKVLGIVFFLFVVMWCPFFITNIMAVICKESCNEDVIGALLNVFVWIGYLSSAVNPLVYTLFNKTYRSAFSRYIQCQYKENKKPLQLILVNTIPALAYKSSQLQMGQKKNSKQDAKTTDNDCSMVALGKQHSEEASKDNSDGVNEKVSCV
Gonadotropin-releasing hormone receptor (Homo sapiens), sequence (P30968 whole entry, looked up): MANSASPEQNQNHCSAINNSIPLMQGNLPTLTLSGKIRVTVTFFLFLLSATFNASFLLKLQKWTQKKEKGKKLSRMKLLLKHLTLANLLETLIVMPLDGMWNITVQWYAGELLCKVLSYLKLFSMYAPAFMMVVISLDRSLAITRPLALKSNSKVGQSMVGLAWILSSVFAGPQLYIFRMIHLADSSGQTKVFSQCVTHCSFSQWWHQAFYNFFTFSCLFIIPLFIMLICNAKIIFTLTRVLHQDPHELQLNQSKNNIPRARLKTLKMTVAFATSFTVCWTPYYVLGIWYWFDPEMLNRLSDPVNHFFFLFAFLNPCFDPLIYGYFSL
Beta-2 adrenergic receptor (Homo sapiens), sequence (P07550 whole entry, looked up): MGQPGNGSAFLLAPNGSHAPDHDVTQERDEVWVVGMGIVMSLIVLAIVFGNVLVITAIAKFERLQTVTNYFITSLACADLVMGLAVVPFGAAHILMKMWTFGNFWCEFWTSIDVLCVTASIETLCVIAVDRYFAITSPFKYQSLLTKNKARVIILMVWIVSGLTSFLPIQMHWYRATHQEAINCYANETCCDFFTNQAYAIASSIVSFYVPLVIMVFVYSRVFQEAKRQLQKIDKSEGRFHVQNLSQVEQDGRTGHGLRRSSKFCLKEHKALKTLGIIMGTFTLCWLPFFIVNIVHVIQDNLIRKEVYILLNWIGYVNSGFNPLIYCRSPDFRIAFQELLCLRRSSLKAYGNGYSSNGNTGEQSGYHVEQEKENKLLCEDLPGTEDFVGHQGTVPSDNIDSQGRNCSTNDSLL

CCOC(=O)OC1=C(c2cc(C)ccc2C)C(=O)NC12CCC(OC)CC2 (configuration not stated)
active: [8] 40.8 µM
not listed: [19] | [20]
inactive: all other assays above

C=CCC1([C@H](C)CCC)C(=O)NC(=O)NC1=O
not listed: [11] | [12] | [13] | [14] | [17]
inactive: all other assays above

C=CCC1=C(C)[C@@H](OC(=O)[C@@H]2[C@@H](C=C(C)C)C2(C)C)CC1=O
active: [2] 61.1 µM | [13] 16.8 µM
not listed: [14] | [15] | [16] | [17] | [18] | [19] | [20]
inactive: all other assays above

CCCCCCCCP(=O)(O)O
not listed: [15] | [19]
inactive: all other assays above

Nc1cc(Cl)ccc1Cl
not listed: [11] | [12] | [16] | [20]
inactive: all other assays above

N#CCCl
not listed: [15] | [19] | [20]
inactive: all other assays above

CCN(CC)C(=O)Cl
not listed: [11] | [14] | [16]
inactive: all other assays above

COc1cnc(OC)n2nc(NS(=O)(=O)c3c(OCC(F)F)cccc3C(F)(F)F)nc12
not listed: [11] | [12] | [20]
inactive: all other assays above

CCCSC(=O)N(CCC)CCC
not listed: [11] | [15]
inactive: all other assays above

CCC1(c2ccccc2)C(=O)NC(=O)NC1=O
not listed: [11] | [12] | [13] | [14]
inactive: all other assays above

O=S1(=O)OCCO1
not listed: [11] | [14] | [15] | [17]
inactive: all other assays above

CCCN1CCC[C@@H]2Cc3[nH]ncc3C[C@H]21
not listed: [11] | [12] | [17] | [18]
inactive: all other assays above

CC(C)=CCOc1c2occc2cc2ccc(=O)oc12
not listed: [11] | [20]
inactive: all other assays above

CCCC[N+](CCCC)(CCCC)CCCC
not listed: [19] | [20]
inactive: all other assays above

O=C(Cl)c1ccc(Cl)cc1
not listed: [19]
inactive: all other assays above
